Data published in ChEMBL document CHEMBL3988442, “University of Dundee, Small-Polar-MMV Screening Library” (2021).
For some assays here: Results with a measured potency or affinity are listed apart.

How the values were obtained:
Design in all cases: scale not given: direction of the effect not stated beside the values
[1] = molecular target: Protein translocase subunit SecA (Escherichia coli (strain K12)) (UniProt P10408); test: Assay to Identify E. coli SecA ATPase Inhibitors; type: functional; settings: 30 µM
[2] = molecular target: T1, Ubiquitin-activating enzyme e1, putative (Leishmania donovani (strain BPK282A1)) (UniProt E9BSI1); test: Leishmania donovani Ubiquitin Activating Enzyme (LdE1); type: functional; settings: 30 µM
T1 sequence (whole entry): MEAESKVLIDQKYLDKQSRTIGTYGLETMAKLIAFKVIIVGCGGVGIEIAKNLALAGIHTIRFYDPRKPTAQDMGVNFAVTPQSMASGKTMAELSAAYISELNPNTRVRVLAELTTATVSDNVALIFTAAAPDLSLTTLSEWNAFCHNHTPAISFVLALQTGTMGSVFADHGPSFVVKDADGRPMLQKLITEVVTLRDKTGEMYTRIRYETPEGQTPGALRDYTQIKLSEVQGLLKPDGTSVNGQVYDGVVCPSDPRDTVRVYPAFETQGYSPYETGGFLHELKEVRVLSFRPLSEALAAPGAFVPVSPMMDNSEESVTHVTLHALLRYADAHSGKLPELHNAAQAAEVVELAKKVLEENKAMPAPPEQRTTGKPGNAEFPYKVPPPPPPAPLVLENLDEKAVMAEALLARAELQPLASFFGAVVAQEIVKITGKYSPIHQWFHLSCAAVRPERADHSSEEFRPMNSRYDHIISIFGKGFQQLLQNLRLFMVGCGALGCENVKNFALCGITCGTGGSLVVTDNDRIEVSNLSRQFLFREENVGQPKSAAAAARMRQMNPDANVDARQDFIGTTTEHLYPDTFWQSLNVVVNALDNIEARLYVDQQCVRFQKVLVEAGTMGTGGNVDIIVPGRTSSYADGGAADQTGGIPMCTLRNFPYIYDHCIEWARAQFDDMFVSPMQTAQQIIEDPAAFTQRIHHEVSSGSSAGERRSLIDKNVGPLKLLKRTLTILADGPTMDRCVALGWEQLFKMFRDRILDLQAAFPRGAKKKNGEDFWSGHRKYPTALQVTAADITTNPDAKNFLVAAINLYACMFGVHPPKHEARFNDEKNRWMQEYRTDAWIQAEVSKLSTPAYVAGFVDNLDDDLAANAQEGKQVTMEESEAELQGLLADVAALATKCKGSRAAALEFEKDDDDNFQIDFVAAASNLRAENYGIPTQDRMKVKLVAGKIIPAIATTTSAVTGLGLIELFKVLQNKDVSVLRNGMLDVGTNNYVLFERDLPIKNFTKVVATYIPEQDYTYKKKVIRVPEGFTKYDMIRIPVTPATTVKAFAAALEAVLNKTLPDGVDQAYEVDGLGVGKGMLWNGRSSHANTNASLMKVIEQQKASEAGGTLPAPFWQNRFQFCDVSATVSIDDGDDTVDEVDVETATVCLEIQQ

[3] = molecular target: T2, Aspartate--tRNA(Asp/Asn) ligase (Mycobacterium tuberculosis (strain ATCC 25618 / H37Rv)) (UniProt P9WFW3); test: Assay for Asp RNA synthetase-1 from Mycobacterium tuberculosis; type: functional; settings: 30 µM; note: in the data most compounds retested in dose-response had high values
T2 sequence (whole entry): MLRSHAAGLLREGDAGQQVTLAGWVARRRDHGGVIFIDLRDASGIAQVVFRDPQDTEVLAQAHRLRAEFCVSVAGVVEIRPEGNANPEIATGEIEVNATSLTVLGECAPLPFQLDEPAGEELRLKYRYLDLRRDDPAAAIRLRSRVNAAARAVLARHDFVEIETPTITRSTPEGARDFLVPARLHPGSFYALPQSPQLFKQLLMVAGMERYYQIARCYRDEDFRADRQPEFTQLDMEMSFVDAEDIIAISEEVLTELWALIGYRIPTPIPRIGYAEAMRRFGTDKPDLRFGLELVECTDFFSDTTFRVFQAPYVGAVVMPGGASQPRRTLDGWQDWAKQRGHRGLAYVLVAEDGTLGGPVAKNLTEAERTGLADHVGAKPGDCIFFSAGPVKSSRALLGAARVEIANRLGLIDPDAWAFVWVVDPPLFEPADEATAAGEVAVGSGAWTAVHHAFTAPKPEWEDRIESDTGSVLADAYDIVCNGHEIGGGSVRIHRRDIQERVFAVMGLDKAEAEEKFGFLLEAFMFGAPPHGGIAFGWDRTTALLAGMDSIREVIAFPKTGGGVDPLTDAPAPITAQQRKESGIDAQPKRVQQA

[4] = molecular target: AMP-activated protein kinase, AMPK (Homo sapiens) (UniProt P54646+O43741+P54619+Q9UGJ0+Q9Y478+Q13131+Q9UGI9); test: AMP-dependent Kinase enzyme assay. An in vitro enzyme assay that detects ADP turnover that is directly proportional to AMPK activity. This uses naive AMPK that is activated during the assay with MK-8722; type: functional; settings: 30 µM
[5] = molecular target: Sialic acid-binding Ig-like lectin 9 (Homo sapiens) (UniProt Q9Y336); test: Hs-Siglec9 ALPHAscreen SOP 20170721; settings: 10 µM
Trypanosoma cruzi = test: Trypanosoma cruzi phosphomannomutase and mannose-1-phosphate guanylyltransferase assay; type: functional; settings: 10 µM
[6] = molecular target: T3, Arginase-2, mitochondrial (Homo sapiens) (UniProt P78540); test: in vitro enzyme assay to detect the production of urea directly proportional to the activity of Arginase II; type: functional; settings: 33.3 µM; note: in the data most compounds retested in dose-response had high values
T3 sequence (whole entry): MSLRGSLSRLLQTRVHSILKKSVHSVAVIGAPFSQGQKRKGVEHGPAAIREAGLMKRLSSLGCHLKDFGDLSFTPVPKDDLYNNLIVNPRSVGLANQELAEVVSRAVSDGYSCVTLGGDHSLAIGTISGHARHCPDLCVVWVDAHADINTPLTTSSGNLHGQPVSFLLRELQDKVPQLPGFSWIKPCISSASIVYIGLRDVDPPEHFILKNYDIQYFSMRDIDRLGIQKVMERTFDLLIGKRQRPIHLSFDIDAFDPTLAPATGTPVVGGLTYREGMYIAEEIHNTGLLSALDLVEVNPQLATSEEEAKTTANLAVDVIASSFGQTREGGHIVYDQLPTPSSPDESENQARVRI

[7] = molecular target: T4, Proteasome subunit beta (Trypanosoma cruzi) (UniProt O96673); test: Trypanosoma cruzi proteasome chymotrypsin-like activity (TcProtChymo) assay.; note: in the data most compounds retested in dose-response had high values; type: functional; settings: 9.37 µM
T4 sequence (whole entry): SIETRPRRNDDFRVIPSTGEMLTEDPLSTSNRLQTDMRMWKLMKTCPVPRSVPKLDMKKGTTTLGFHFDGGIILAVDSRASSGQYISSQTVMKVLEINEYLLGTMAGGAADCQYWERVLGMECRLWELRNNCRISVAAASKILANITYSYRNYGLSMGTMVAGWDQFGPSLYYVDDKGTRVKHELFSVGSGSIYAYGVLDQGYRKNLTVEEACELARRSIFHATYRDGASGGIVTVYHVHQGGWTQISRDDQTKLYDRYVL

Homo sapiens = species on record: Homo sapiens; test: To identify inhibition of the IFN signalling (Jak-Stat) pathway via expression of an eGFP reporter gene under the control of an IFN-stimulated response element (ISRE) containing MxA promoter.; type: functional; settings: 30 µM
[8] = molecular target: Shiga toxin 2 (Escherichia coli O157:H7) (UniProt P09385+P09386); test: E. coli 0.157:H7 Shiga Toxin SOP - stx2 screening assay; type: functional; settings: 30 µM
[9] = molecular target: T5, Tyrosyl-tRNA synthetase, putative (Trypanosoma cruzi (strain CL Brener)) (UniProt Q4DSP6); test: Trypanosoma cruzi tyrosyl tRNA synthetase (TcYRS) _High Tyrosine SOP; type: functional; settings: 30 µM; note: in the data most compounds retested in dose-response had high values
T5 sequence (whole entry): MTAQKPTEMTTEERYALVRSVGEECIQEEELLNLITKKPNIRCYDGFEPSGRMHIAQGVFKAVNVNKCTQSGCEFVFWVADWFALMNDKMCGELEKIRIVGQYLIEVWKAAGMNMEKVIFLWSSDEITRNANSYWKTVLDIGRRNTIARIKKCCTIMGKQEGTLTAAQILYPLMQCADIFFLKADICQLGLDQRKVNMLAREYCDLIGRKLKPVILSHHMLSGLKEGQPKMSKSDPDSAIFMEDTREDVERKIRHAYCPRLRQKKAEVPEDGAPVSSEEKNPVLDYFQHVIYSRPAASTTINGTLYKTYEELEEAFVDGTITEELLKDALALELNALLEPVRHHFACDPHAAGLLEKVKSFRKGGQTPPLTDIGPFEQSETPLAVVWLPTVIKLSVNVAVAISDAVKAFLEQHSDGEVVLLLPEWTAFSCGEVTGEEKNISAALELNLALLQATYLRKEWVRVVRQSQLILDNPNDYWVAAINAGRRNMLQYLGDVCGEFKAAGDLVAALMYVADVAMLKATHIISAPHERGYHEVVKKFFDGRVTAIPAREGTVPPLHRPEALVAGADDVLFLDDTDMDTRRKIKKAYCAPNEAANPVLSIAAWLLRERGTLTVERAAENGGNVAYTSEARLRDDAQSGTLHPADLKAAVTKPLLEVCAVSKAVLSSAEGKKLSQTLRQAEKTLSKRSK

[10] = molecular target: T5, Tyrosyl-tRNA synthetase, putative (Trypanosoma cruzi (strain CL Brener)); test: Trypanosoma cruzi tyrosyl tRNA synthetase (TcYRS) SOP; type: functional; settings: 30 µM
[11] = molecular target: Chromo domain-containing protein 1 (Saccharomyces cerevisiae (strain ATCC 204508 / S288c) (Baker's yeast)) (UniProt P32657); test: ScCHD-1 Enzyme Inhibition Assay; type: functional; settings: 30 µM; note: in the data most compounds retested in dose-response had high values
Chain of Chromo domain-containing protein 1 (Saccharomyces cerevisiae (strain ATCC 204508 / S288c) (Baker's yeast)) (P32657 whole entry, the tested form may be a part): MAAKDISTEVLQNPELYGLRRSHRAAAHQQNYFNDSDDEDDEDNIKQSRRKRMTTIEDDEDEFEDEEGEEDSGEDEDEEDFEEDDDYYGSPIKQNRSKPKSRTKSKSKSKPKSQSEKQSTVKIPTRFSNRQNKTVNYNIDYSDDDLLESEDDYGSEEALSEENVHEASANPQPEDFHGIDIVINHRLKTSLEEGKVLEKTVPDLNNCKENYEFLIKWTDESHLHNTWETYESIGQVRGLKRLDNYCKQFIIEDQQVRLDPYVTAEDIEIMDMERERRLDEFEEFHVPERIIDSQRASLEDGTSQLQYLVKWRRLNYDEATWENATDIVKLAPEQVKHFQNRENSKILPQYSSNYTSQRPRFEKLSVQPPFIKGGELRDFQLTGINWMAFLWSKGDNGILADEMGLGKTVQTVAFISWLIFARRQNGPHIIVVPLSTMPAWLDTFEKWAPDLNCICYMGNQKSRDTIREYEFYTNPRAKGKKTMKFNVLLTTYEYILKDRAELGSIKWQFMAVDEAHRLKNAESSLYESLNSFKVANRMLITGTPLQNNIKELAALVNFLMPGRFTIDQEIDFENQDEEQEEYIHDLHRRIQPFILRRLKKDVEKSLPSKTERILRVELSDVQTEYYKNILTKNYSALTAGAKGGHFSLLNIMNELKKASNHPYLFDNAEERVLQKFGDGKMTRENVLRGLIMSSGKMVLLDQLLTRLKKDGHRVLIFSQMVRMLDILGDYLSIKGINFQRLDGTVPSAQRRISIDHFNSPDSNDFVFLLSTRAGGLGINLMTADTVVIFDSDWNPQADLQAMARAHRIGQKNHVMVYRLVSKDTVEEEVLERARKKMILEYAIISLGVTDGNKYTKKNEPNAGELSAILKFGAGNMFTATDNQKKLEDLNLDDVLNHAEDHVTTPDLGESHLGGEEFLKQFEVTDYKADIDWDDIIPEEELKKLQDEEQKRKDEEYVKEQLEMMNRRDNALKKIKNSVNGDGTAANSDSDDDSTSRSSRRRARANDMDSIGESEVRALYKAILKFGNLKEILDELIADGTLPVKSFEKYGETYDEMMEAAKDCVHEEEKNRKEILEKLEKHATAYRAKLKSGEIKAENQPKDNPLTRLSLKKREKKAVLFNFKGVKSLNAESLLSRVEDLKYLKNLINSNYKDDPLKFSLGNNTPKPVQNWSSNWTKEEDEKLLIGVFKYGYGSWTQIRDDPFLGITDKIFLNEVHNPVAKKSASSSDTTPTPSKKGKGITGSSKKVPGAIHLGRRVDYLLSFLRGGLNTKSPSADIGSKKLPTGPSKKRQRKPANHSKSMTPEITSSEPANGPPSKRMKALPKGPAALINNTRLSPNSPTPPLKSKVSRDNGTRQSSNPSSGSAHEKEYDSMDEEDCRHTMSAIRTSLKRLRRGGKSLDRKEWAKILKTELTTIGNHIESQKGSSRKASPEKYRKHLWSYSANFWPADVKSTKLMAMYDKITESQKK

Chain of Protein translocase subunit SecA (Escherichia coli (strain K12)) (P10408 whole entry): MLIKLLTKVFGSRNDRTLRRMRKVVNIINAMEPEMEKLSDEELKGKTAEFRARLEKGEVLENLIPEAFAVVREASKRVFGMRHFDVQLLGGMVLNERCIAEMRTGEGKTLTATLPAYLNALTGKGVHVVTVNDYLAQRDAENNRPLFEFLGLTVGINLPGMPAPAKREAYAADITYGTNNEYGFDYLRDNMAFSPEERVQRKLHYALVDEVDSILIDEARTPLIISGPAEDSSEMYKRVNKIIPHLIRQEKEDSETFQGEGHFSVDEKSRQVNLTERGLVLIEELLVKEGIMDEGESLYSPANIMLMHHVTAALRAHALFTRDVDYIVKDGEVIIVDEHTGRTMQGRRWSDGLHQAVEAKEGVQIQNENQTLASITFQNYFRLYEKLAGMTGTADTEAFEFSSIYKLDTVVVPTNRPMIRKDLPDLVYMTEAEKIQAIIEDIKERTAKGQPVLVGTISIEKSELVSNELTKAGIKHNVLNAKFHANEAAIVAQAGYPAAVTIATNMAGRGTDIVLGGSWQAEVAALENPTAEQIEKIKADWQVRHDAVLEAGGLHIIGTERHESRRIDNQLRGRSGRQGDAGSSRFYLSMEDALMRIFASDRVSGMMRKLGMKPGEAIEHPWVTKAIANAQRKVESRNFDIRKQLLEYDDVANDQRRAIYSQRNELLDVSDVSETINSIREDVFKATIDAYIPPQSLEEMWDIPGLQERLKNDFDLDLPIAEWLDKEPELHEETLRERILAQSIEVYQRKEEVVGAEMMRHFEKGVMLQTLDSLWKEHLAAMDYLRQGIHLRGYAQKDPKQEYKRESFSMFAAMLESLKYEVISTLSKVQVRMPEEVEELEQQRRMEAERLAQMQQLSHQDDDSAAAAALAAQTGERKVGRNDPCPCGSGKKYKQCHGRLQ
Chain of Sialic acid-binding Ig-like lectin 9 (Homo sapiens) (Q9Y336 whole entry): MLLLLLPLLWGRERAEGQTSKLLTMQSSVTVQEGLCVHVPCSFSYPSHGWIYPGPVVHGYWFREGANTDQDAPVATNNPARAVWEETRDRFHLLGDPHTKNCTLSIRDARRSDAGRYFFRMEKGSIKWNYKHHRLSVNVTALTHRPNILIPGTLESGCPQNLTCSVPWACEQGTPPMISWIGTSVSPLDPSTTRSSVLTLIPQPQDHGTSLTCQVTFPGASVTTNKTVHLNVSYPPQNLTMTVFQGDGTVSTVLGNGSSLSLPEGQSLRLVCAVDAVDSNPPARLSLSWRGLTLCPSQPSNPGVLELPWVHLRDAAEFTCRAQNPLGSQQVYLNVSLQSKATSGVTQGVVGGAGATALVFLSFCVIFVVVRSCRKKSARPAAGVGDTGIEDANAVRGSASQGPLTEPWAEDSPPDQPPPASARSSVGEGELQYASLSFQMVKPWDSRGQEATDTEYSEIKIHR

Structure (SMILES)	Percent Effect [1] [%]	Percent Effect [2] [%]	Percent Effect [3] [%]	Percent Effect [4] [%]	Percent Effect [5] [%]	Percent Effect (Trypanosoma cruzi) [%]	Percent Effect [6] [%]	Percent Effect [7] [%]	Percent Effect (Homo sapiens) [%]	Percent Effect [8] [%]	Percent Effect [9] [%]	Percent Effect [10] [%]	Percent Effect [11] [%]
CS(=O)(=O)N1CCC(C(=O)N2CCC3(CC2)OCCCO3)CC1	-4.7	20.8	3.34	-4.81	-12.3	5.23	3.23	12.2	14.4	-32.1	6.35	21.8	-10.8
O=C(c1ccnnc1)N1C[C@@H]2OCCN(CCN3CCCC3)[C@@H]2C1	3.18	0	0.474	-5.06	4.92	-2.64	-1.59	12.7	-3.96	-4.98	6.49	2.56	6.02
CN(C)C(=O)COC[C@H]1CC[C@@H]2[C@@H](CCN2Cc2ccccn2)O1	1.44	2.7	-8.07	-3.81	1.03	4.1	2.5	8.88	-3.32	-6.42	-14.8	3.66	-2.81
Cc1cc(CN2CC[C@H]3OCC[C@@]3(C(=O)NC(C)C)C2)no1	-1.37	15.6	0.364	0.843	5.07	0.888	4.52	10.4	16.3	-28.2	5.29	11.5	-5.46
COc1ccc(C2SCC(=O)Nc3ccsc32)cc1 (stereo not given)	-5.35	-12	4.36	29	5.11	-5.5	1.94	13.9	30.7	-15.2	10.6	2.56	11.2
